# PubChem BioAssay
# The list shows a part of the results. A number with no mark means an inactive call. Activity calls are given as the source filed them.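 How the source made its calls, unless noted: active means activation above the solvent-only control well mean plus 3 SD, set per plate batch (cut at about 110% in these data); inactive means the rest.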
# How the values were obtained:
# [1] = STAT1 signaling activators, confirmation, cell-based, HTS, luciferase reporter (AID 1262;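 active means activation above a set limit carried over from the earlier primary STAT1 screen, cut at about 140% in these data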;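 further: simple ratio to median IFN-gamma plus DMSO wells so 0% means no light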); conditions: NIH 3T3 STAT1-luciferase reporter, IFN-gamma potentiation, luminescence; at 5.7 µM; stronger effect = higher value; 100% = IFN-gamma EC80 alone, no compound
# [2] = NF-kB reporter activators, TNF-alpha stimulated, counter-screen for STAT1 activator project, cell-based, HEK293T, luciferase luminescence (AID 1306;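 active means activation above the mean of solvent-only control wells plus 3 SD, set per campaign, cut at about 130% in these data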;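 further: TNF-alpha given at a submaximal dose yielding about 80% of full reporter signal; values are well signal over median control so 100% means no change and 0% no light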); conditions: at 5.7 µM, stronger effect = higher value, 100% = TNF-alpha with vehicle only
# [3] = biological target: Signal transducer and activator of transcription 3 (Homo sapiens) (UniProt P40763); assay: STAT3 reporter activation by STAT1 hits, confirmation, counter-screen for STAT1 activator project, U3A cells, luciferase, luminescence (AID 1316); conditions: IL-6, luminescence, at 5.7 µM, stronger effect = higher value, 100 = IL-6 alone, no compound effect, cells lack STAT1;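 further: 0% = no luminescence and 100% = median IL-6 plus DMSO wells; higher means more STAT3 reporter activation so hits are non-selective activators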
# [4] = biological target: Oxysterols receptor LXR-beta (Homo sapiens) (UniProt P55055); assay: LXR agonists, Gal4 luciferase reporter, confirmation, counter-screen for hcDAF-12 agonist project, cell-based, luminescence, HEK293, H. contortus campaign (AID 743027;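 active means mean percent activation of the reporter above a cutoff set as the average over tested compounds plus their standard deviation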); conditions: HEK293 Gal4-LXR tk-luc reporter, 24 h, at 6.8 µM, stronger effect = higher value, normalized: DMSO 0%, positive control 100%
# [5] = system: Nuclear hormone receptor DAF-12 (Haemonchus contortus); assay: H. contortus DAF-12 receptor agonists, confirmation, cell-based, luminescence, HEK293, lit1-tk-luc, triplicate (AID 743032;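 active means mean activation across triplicate tests above the threshold derived from the earlier primary screen, cut at about 5.5% in these data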;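 further: 0% = DMSO only wells and 100% = 3 µM Δ7-dafachronic acid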); conditions: HEK293 hcDAF-12 lit1-tk-luc reporter, at 6.8 µM, stronger effect = higher value, % of Δ7-dafachronic acid response
# [6] = system: DAF-12 nuclear receptor (Heterodera glycines), GAL4-LBD fusion; assay: H. glycines DAF-12 receptor agonists, confirmation, cell-based, luminescence, HEK293, GAL4-LBD fusion (AID 743050;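 active means mean activation over triplicate wells above the hit cutoff derived from the earlier primary screen, cut at about 11% in these data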;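 further: 0% = DMSO low control and 100% = 2 mM sodium butyrate high control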); conditions: HEK293 GAL4-hgDAF12 luciferase reporter, agonist mode; at 6.8 µM; stronger effect = higher value; percent of butyrate response
# [7] = biological target: Oxysterols receptor LXR-beta (Homo sapiens) (UniProt P55055); assay: LXR agonists, Gal4 luciferase reporter, confirmation, counter-screen for hgDAF-12 agonist project, cell-based, luminescence, HEK293, H. glycines campaign (AID 743051;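 active means mean activation of the triplicate above a set limit carried over from the primary screen, none filed active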); conditions: 24 h, at 6.8 µM, stronger effect = higher value
# [8] = biological target: Sphingosine 1-phosphate receptor 4 (Homo sapiens) (UniProt O95977); assay: S1P4 receptor antagonists, human, confirmation, cell-based (AID 1524; in the data active means inhibition above about 30%); conditions: S1P4-expressing cell line, antagonist mode, reporter read-out; at 4.98 µM; stronger effect = higher value
# [9] = biological target: Sphingosine 1-phosphate receptor 1 (Homo sapiens) (UniProt P21453); assay: S1P1 receptor antagonists, human, counter-screen for S1P4 antagonist project, cell-based (AID 1564; in the data active means inhibition above about 40%;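 further: receptor stimulated with S1P near its EC80; 0% = agonist stimulated wells and 100% = vehicle only wells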); conditions: cell-based S1P1 antagonist counterscreen, at 4.98 µM, stronger effect = higher value
# [10] = KLF5 expression inhibitors, confirmation, DLD-1 cells, luminescence (AID 1834;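 active means inhibition above a set limit taken from the earlier primary screen, cut at about 63% in these data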;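 further: 0% = DMSO wells and 100% = LY294002 at 200 µM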); conditions: DLD-1 KLF5 promoter firefly luciferase reporter, at 4 µM, stronger effect = higher value
# [11] = cytotoxicity in rat IEC-6 cells, cytotoxicity control for KLF5 inhibitor project, cell-based, luminescence, triplicate (AID 1905; in the data active means inhibition above about 23%;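 further: cells exposed to compounds for 48 hours before viability read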); conditions: IEC-6 rat intestinal cells, viability luminescence; at 4 µM; stronger effect = higher value
# Sequence of Oxysterols receptor LXR-beta (Homo sapiens) (P55055 whole entry, looked up, the tested form may be a part): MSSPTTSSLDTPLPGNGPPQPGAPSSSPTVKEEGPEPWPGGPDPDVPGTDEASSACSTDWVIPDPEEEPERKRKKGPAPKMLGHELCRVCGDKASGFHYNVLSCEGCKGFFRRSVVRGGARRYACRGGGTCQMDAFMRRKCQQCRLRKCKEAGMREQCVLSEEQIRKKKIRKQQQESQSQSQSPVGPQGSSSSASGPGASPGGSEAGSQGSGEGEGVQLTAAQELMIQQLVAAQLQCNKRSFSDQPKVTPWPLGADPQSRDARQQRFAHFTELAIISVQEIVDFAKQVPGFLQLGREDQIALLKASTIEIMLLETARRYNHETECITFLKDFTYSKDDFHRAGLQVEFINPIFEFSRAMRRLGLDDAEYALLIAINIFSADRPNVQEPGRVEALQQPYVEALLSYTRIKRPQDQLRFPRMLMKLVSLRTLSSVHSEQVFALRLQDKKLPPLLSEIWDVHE
# Sequence of Sphingosine 1-phosphate receptor 1 (Homo sapiens) (P21453 whole entry, looked up): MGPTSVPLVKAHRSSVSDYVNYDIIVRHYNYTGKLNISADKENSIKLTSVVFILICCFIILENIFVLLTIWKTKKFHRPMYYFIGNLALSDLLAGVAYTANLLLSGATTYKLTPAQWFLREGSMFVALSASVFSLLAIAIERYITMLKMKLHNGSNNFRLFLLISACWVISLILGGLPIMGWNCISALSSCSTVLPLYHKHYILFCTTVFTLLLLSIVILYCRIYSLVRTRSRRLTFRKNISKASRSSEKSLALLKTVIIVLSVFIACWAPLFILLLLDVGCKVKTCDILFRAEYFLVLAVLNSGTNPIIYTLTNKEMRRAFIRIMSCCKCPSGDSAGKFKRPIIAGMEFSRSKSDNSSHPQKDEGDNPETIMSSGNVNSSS
# Sequence of Sphingosine 1-phosphate receptor 4 (Homo sapiens) (O95977 whole entry, looked up): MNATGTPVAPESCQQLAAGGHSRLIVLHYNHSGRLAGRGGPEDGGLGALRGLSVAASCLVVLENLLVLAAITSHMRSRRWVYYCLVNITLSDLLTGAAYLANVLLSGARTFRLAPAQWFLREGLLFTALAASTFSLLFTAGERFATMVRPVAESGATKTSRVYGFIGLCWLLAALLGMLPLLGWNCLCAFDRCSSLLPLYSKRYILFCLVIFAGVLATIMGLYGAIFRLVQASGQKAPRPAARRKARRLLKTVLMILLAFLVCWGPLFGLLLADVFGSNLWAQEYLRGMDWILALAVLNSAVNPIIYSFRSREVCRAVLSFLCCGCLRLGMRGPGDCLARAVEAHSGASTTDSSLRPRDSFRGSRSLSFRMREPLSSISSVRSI
smiles,measurement,setting,value
Cc1ccc(NC(=O)c2csc3c2CCCC3)cc1,activation (% of control),[1],202% (active)
same,activation (% of control),[2],140% (active)
same,activation (% of control),[3],111% (active)
same,activation,[4],1.06%
same,activation,[5],6.25% (active)
same,activation,[6],17.6% (active)
same,activation,[7],0.8%
c1ccc(Nc2nc(-c3ccncc3)cs2)nc1,activation (% of control),[1],243% (active)
same,activation (% of control),[2],126%
same,activation (% of control),[3],126% (active)
same,activation,[4],1.73%
same,activation,[5],8.34% (active)
same,activation,[6],16.8% (active)
same,activation,[7],0.86%
COc1ccc2nc(SCc3ccccc3)nc(C)c2c1,activation (% of control),[1],231% (active)
same,activation (% of control),[2],141% (active)
same,activation (% of control),[3],107%
same,activation,[4],1.78%
same,activation,[5],5.65% (active)
same,activation,[6],17.7% (active)
same,activation,[7],1%
COc1ccc2oc(-c3cccc(NC(=O)CSc4ccc(Cl)cc4)c3)nc2c1,activation (% of control),[1],216% (active)
same,activation (% of control),[2],140% (active)
same,activation (% of control),[3],100%
COc1ccc(-n2nnnc2-c2nc3ccccc3s2)cc1,activation (% of control),[1],214% (active)
same,activation (% of control),[2],117%
same,activation (% of control),[3],111% (active)
same,activation,[4],1.88%
same,activation,[5],12.8% (active)
OCCCN1c2ccccc2Nc2nnc(-c3ccccc3)cc21,activation (% of control),[1],177% (active)
same,activation (% of control),[2],132%
same,activation (% of control),[3],102%
CC(=O)Nc1cccc(-c2csc(Nc3cccc(C)n3)n2)c1,activation (% of control),[1],241% (active)
same,activation (% of control),[2],144% (active)
same,activation (% of control),[3],106%
same,activation,[4],1.08%
same,activation,[5],3.26%
same,activation,[6],19% (active)
same,activation,[7],1.17%
O=C(Nc1ccc(-c2nnc(-c3ccccc3)o2)cc1)C1CCCO1 (configuration not stated),activation (% of control),[1],207% (active)
same,activation (% of control),[2],122%
same,activation (% of control),[3],123% (active)
same,activation,[6],15.9% (active)
same,activation,[7],0.9%
CCOC(=O)/C(C#N)=C/c1ccc(N2CCCCC2)cc1,activation (% of control),[1],155% (active)
same,activation (% of control),[2],140% (active)
same,activation (% of control),[3],108%
CC(=O)c1sc(NC(=O)c2ccc(C)cc2)nc1C,activation (% of control),[1],185% (active)
same,activation (% of control),[2],123%
same,activation (% of control),[3],94.7%
COc1ccc(/C=N/Nc2nc3ccccc3o2)cc1OC,activation (% of control),[1],208% (active)
same,activation (% of control),[2],133%
same,activation (% of control),[3],108%
Clc1ccc(Nc2nc(-c3cccs3)cs2)nc1,activation (% of control),[1],289% (active)
same,activation (% of control),[2],149% (active)
same,activation (% of control),[3],133% (active)
same,activation,[4],2.13%
same,activation,[5],13.6% (active)
same,activation,[6],13.1% (active)
same,activation,[7],0.65%
CCc1ccc(NC2Nc3cc(C)nn3S2)cc1 (configuration not stated),activation (% of control),[1],206% (active)
same,activation (% of control),[2],141% (active)
same,activation (% of control),[3],126% (active)
same,activation,[6],18.8% (active)
same,activation,[7],0.76%
Cc1cccc(NC(=O)Nc2ccc3c(c2)OCO3)n1,activation (% of control),[1],192% (active)
same,activation (% of control),[2],133% (active)
same,activation (% of control),[3],121% (active)
same,activation,[4],0.92%
same,activation,[5],4.11%
same,activation,[6],18.4% (active)
same,activation,[7],0.79%
Cc1ccccc1Nc1nc(N)nc(CSc2ccccc2)n1,activation (% of control),[1],220% (active)
same,activation (% of control),[2],126%
same,activation (% of control),[3],127% (active)
same,activation,[4],1.61%
same,activation,[5],8.23% (active)
same,activation,[6],17.7% (active)
same,activation,[7],0.84%
CC1CN/C(=C\C(=O)c2ccc(Br)cc2)C(=O)N1 (configuration not stated),activation (% of control),[1],250% (active)
same,activation (% of control),[2],117%
same,activation (% of control),[3],87.3%
CCOc1ccc2nc(C(=O)N3CCCC(C)C3)sc2c1 (configuration not stated),activation (% of control),[1],217% (active)
same,activation (% of control),[2],133%
same,activation (% of control),[3],97.8%
same,activation,[4],1.14%
same,activation,[5],4.22%
CN(C)c1ccnc2sc(C(=O)c3ccccc3)c(N)c12,activation (% of control),[1],188% (active)
same,activation (% of control),[2],126%
same,activation (% of control),[3],109%
same,activation,[6],14.2% (active)
same,activation,[7],0.47%
CC(C)(C)C(=O)c1cnc(Nc2ccccc2)s1,activation (% of control),[1],164% (active)
same,activation (% of control),[2],121%
same,activation (% of control),[3],105%
same,activation,[6],13.6% (active)
same,activation,[7],0.48%
c1cnc(Nc2nc(-c3ccc4ccccc4c3)cs2)nc1,activation (% of control),[1],208% (active)
same,activation (% of control),[2],139% (active)
same,activation (% of control),[3],105%
CCC(=O)NC(=Nc1nc2ccccc2s1)NC(=O)CC,activation (% of control),[1],216% (active)
same,activation (% of control),[2],138% (active)
same,activation (% of control),[3],112% (active)
COc1ccc2nc(NC(=O)c3ccc(Br)s3)sc2c1,activation (% of control),[1],185% (active)
same,activation (% of control),[2],134% (active)
same,activation (% of control),[3],99.8%
COc1ccc(NC(=O)/C(Cl)=C(/Cl)S(=O)Cc2ccc(C)cc2)cn1 (configuration not stated),activation (% of control),[1],324% (active)
same,activation (% of control),[2],51.5%
same,activation (% of control),[3],103%
same,inhibition,[8],121% (active)
same,inhibition,[9],117% (active)
same,inhibition,[10],109% (active)
same,inhibition,[11],87% (active)
COc1ccc(-c2csc(Cc3nc(O)cs3)n2)cc1,activation (% of control),[1],265% (active)
same,activation (% of control),[2],150% (active)
same,activation (% of control),[3],124% (active)
same,activation,[4],1.22%
same,activation,[5],7.02% (active)
CC(=O)c1sc(N/N=C\c2ccc(C)cc2)nc1C,activation (% of control),[1],191% (active)
same,activation (% of control),[2],143% (active)
same,activation (% of control),[3],107%
CC(C)c1ccc(NC(=O)NC2CCCCC2)cc1,activation (% of control),[1],191% (active)
same,activation (% of control),[2],128%
same,activation (% of control),[3],129% (active)
Cc1cccc(N=Nc2c(O)[nH]c3ccc(F)cc23)c1,activation (% of control),[1],160% (active)
same,activation (% of control),[2],135% (active)
same,activation (% of control),[3],109%
